For twelve molecules, Potency results are on record in PubChem BioAssay (NCATS).

A short description of experiment [1]: S16 Schwann cell viability assay (CellTiter-Glo assay) (AID 624031).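 Note: cellular ATP luminescence as a viability measure; nearly all actives have a fitted effect of over 70% in size.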 The essentials: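 This viability control uses native rat S16 Schwann cells grown in DMEM plus 10% FBS. After a 24 h compound treatment at 37 °C, CellTiter-Glo luminescence reports ATP content, scaled against DMSO-treated and cell-free wells.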
On the technique in general: Cellular ATP, detected with luciferase, serves as a proxy for viable cell number.

In experiment [2] the test system is 3D7. Kind of experiment: qHTS profiling for inhibitors of Plasmodium falciparum proliferation (AID 504749). Note: nearly all actives have a fitted effect of over 60% in size. Note: potency is the fitted concentration of half-maximal effect. To be noted: P. falciparum in erythrocytes, SYBR Green DNA, 72 h; series mostly up to 28.7 µM. In outline: (§1)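 P. falciparum-infected erythrocytes (0.3% parasitemia, 2.5% hematocrit) incubated with compound 72 h at 37 C, 5% CO2. Parasite DNA detected by SYBR Green after lysis, overnight at room temperature; normalised to 0.29 uM artemisinin and DMSO.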
Background: Quantitative high-throughput screening tests each substance at several concentrations.

The test system of experiment [3] is AA1029. Described as above. To be noted: P. falciparum in erythrocytes, SYBR Green DNA, 72 h; series mostly up to 28.7 µM. The essentials:
as §1

In experiment [4] the test system is ATS95. The experiment is described as above. To be noted: P. falciparum in erythrocytes, SYBR Green DNA, 72 h; series mostly up to 28.7 µM. In outline: as §1
Experiment [5] has as its system CP191. The experiment is described as above. To be noted: P. falciparum in erythrocytes, SYBR Green DNA, 72 h; series mostly up to 28.7 µM. The essentials: as §1
Experiment [6] relates to CP211. The description is as above. To be noted: P. falciparum in erythrocytes, SYBR Green DNA, 72 h; series mostly up to 28.7 µM. In outline: as §1
Experiment [7] has as its system CP215. The experiment is described as above. To be noted: P. falciparum in erythrocytes, SYBR Green DNA, 72 h; series mostly up to 28.7 µM. In outline:
as §1

The subject of experiment [8] is CP217. The description is as above. To be noted: P. falciparum in erythrocytes, SYBR Green DNA, 72 h; series mostly up to 28.7 µM. In outline: as §1
The subject of experiment [9] is CP238. The experiment is described as above. To be noted: P. falciparum in erythrocytes, SYBR Green DNA, 72 h; series mostly up to 28.7 µM. In outline: as §1
For experiment [10], the system named is CP250. Described as above. To be noted: P. falciparum in erythrocytes, SYBR Green DNA, 72 h; series mostly up to 12.8 µM. The essentials: as §1
The test system of experiment [11] is CP252. The experiment is described as above. To be noted: P. falciparum in erythrocytes, SYBR Green DNA, 72 h; series mostly up to 12.8 µM. The essentials:
as §1

Experiment [12] deals with CP256. The experiment is described as above. To be noted: P. falciparum in erythrocytes, SYBR Green DNA, 72 h; series mostly up to 28.7 µM. In outline: as §1
The subject of experiment [13] is DIV30. The experiment is described as above. To be noted: P. falciparum in erythrocytes, SYBR Green DNA, 72 h; series mostly up to 28.7 µM. In outline:
as §1

In experiment [14] the test system is HB3. The experiment is described as above. To be noted: P. falciparum in erythrocytes, SYBR Green DNA, 72 h; series mostly up to 28.7 µM. In outline: as §1
For experiment [15], the system named is N140. The description is as above. To be noted: P. falciparum in erythrocytes, SYBR Green DNA, 72 h; series mostly up to 28.7 µM. In outline: as §1
In experiment [16] the test system is P93_24. The experiment is described as above. To be noted: P. falciparum in erythrocytes, SYBR Green DNA, 72 h; series mostly up to 28.7 µM. In outline:
as §1

Experiment [17] deals with P94_40. The experiment is described as above. To be noted: P. falciparum in erythrocytes, SYBR Green DNA, 72 h; series mostly up to 28.7 µM. In outline: as §1
For experiment [18], the system named is PAD. The description is as above. To be noted: P. falciparum in erythrocytes, SYBR Green DNA, 72 h; series mostly up to 28.7 µM. The essentials: as §1
In experiment [19] the test system is PC49. Described as above. To be noted: P. falciparum in erythrocytes, SYBR Green DNA, 72 h; series mostly up to 28.7 µM. In outline:
as §1

The test system of experiment [20] is TAB165. The description is as above. To be noted: P. falciparum in erythrocytes, SYBR Green DNA, 72 h; series mostly up to 28.7 µM. The essentials:
as §1

Molecules are shown by their SMILES. Records with an inconclusive call do not appear. Activity calls are given as the source filed them. Calls come from the whole dose curve; as a rule, active = well fitted curve in the direction sought with a large enough effect; inconclusive = small, poorly fitted or top-dose-only effect, or another doubt; inactive = no such curve, though single readings can be large; an effect the other way counts as inactive or inconclusive.

Consider `O=C1C=C2C=CC3C[C@@]2(O1)C1CCCCN31` (stereo partly specified), for which the Potency result in experiment [1] is “inactive”. For the same molecule, the Potency in experiment [2] is 12.6 µM (active); in experiment [3] it was 12.6 µM (active); in [4] it was 10 µM (active); in experiment [5], 10 µM (active); in [6] it was 13.5 µM (active); in experiment [7] it was 10.7 µM (active). Also, the Potency in [8] was 8.91 µM (active); in experiment [9] it was 11.2 µM (active); in experiment [10] it was 12.6 µM (active); in experiment [11] it was 11.2 µM (active); in experiment [12] it was 11.2 µM (active); in experiment [13], 13.5 µM (active). In addition, the Potency in experiment [14] was 11.2 µM (active); in [15], 12.6 µM (active); in experiment [16] it was 12.6 µM (active); in experiment [17] it was 8.91 µM (active); in experiment [18], 12.6 µM (active); in [19], 10 µM (active). In experiment [20], the Potency was 11.2 µM (active).
Regarding `CNC(C)[C@@H](O)c1ccccc1` (stereo partly specified), the Potency result in experiment [1], in [2], in experiment [3], in experiment [4], in [5] and in experiment [6] was “inactive” in each case. The Potency entry in [7], in experiment [8], in experiment [9], in experiment [10], in experiment [11] and in [12] was “inactive” in each case. Further, the Potency result in experiment [13], in experiment [14], in experiment [15], in experiment [16], in experiment [17] and in [18] was “inactive” each time. Moreover, the Potency entry in experiment [19] and in [20] was “inactive” each time.
For `C=CC1CN2CCC1CC2C(OC(=O)OCC)c1ccnc2ccc(OC)cc12` (stereo unspecified), the Potency result in experiment [1] and in experiment [19] was “inactive” each time. Moreover, the Potency is 2.51 µM (active) in experiment [2]; 5.01 µM (active) in experiment [3]; 3.98 µM (active) in [4]; 5.01 µM (active) in experiment [5]; 15.1 µM (active) in [6]; 12 µM (active) in experiment [7]. The Potency was 7.94 µM (active) in experiment [8]; 8.91 µM (active) in experiment [9]; 12.6 µM (active) in [10]; 8.91 µM (active) in experiment [11]; 11.2 µM (active) in [12]; 9.53 µM (active) in experiment [13]. Further, the Potency in experiment [14] is 6.31 µM (active); in [15], 11.2 µM (active); in experiment [16], 7.94 µM (active); in experiment [17] it was 3.55 µM (active); in experiment [18] it was 6.31 µM (active); in experiment [20] it was 0.501 µM (active).
`CNc1ccc(C(=O)CC(O)CCC(C)C2OC(=O)CC(O)CC(=O)CC(O)CC(O)CC(O)CC(O)CC3(O)CC(O)C(C(=O)OC)C(CC(O[C@@H]4OC(C)C(O)C(N)C4O)/C=C/C=C/C=C/C=C/C=C/C=C/C=C/C2C)O3)cc1` (stereo partly specified): the Potency entry in experiment [2], in experiment [3], in [4], in [5], in experiment [6] and in [7] was “inactive” in each case. In addition, the Potency result in [8], in [9], in experiment [10], in [11], in experiment [12] and in experiment [13] was “inactive” throughout. The Potency entry in experiment [14], in [15], in experiment [16], in experiment [17], in [18] and in [19] was “inactive” throughout. Further, the Potency entry in experiment [20] was “inactive”.
For the molecule `COc1cc(N)c(Cl)cc1C(=O)N[C@@H]1CN2CCC1CC2`, the Potency entry in experiment [1], in [2], in [3], in experiment [4], in experiment [5] and in [6] was “inactive” in each case. Also, the Potency result in [7], in [8], in [9], in [10], in experiment [11] and in experiment [12] was “inactive” each time. The Potency entry in experiment [13], in experiment [14], in experiment [15], in experiment [16], in [17] and in experiment [18] was “inactive” throughout. Moreover, the Potency entry in experiment [19] and in [20] was “inactive” throughout.
Turning to `C[C@@H]1O[C@H](O[C@@H]2C=C3CC[C@H]4[C@@H](CC[C@]5(C)[C@@H](c6ccc(=O)oc6)CC[C@]45O)[C@@]3(C)CC2)[C@@H](O)[C@H](O)[C@@H]1O`, the Potency result in experiment [1], in experiment [2], in experiment [3], in experiment [4], in experiment [5] and in experiment [6] was “inactive” in each case. Moreover, the Potency result in [7], in experiment [8], in [9], in [10], in experiment [11] and in experiment [12] was “inactive” in each case. Further, the Potency result in experiment [13], in [14], in experiment [15], in experiment [16], in experiment [17] and in [18] was “inactive” throughout. Besides, the Potency result in experiment [19] and in experiment [20] was “inactive” throughout.
Regarding `CC(C)CC(CN)CC(=O)O` (stereo unspecified), in experiment [1], the Potency result is “inactive”.
For `CC([C@H](O)c1ccccc1)N(C)C` (stereo partly specified), the Potency entry in experiment [1], in experiment [2], in experiment [3], in [4], in [5] and in experiment [6] was “inactive” each time. Besides, the Potency result in experiment [7], in [8], in experiment [9], in experiment [10], in experiment [11] and in experiment [12] was “inactive” each time. The Potency entry in experiment [13], in experiment [14], in experiment [15], in experiment [16], in [17] and in experiment [18] was “inactive” in each case. Also, the Potency entry in [19] and in experiment [20] was “inactive” in each case.
Consider `ClC1=C(Cl)C2(Cl)C3C4CC(C5OC45)C3C1(Cl)C2(Cl)Cl` (stereo unspecified), for which the Potency entry in [1], in experiment [2], in experiment [3], in experiment [5], in experiment [6] and in [7] was “inactive” each time. Besides, the Potency result in experiment [8], in experiment [9], in experiment [10], in [11], in experiment [12] and in experiment [13] was “inactive” each time. The Potency result in [14], in experiment [15], in experiment [16], in experiment [18], in experiment [19] and in experiment [20] was “inactive” each time.
Turning to `COc1cc2c(cc1OC)[C@@]13CCN4CC5=CCOC6CC(=O)N2C1[C@H]6[C@@H]5C[C@@H]43` (stereo partly specified), the Potency result in experiment [1], in [2], in experiment [3], in experiment [4], in [5] and in experiment [6] was “inactive” throughout. For the same molecule, the Potency result in experiment [7], in [8], in [9], in experiment [10], in experiment [11] and in [12] was “inactive” throughout. The Potency result in experiment [13], in [14], in experiment [15], in [16], in experiment [17] and in experiment [18] was “inactive” in each case. For the same molecule, the Potency result in [19] and in experiment [20] was “inactive” each time.
Consider `O=c1ccc2cc(O[C@H]3O[C@@H](CO)[C@@H](O)[C@@H](O)[C@@H]3O)c(O)cc2o1`, for which the Potency entry in experiment [1], in experiment [3], in experiment [4], in experiment [5], in experiment [6] and in experiment [7] was “inactive” in each case. The Potency entry in experiment [8], in [9], in experiment [10], in [11], in experiment [12] and in [13] was “inactive” throughout. Also, the Potency entry in experiment [14], in [15], in experiment [16], in experiment [17], in experiment [18] and in experiment [19] was “inactive” throughout. For the same molecule, in [20], the Potency result is “inactive”.
Turning to `CCC(C)C1O[C@]2(C=CC1C)CC1CC(C/C=C(\C)[C@H](OC3CC(OC)C(O[C@H]4CC(OC)[C@@H](O)C(C)O4)C(C)O3)[C@@H](C)/C=C/C=C3\COC4C(O)C(C)=C[C@H](C(=O)O1)[C@@]34O)O2` (stereo partly specified), the Potency result in experiment [1] was “inactive”. Also, the Potency in experiment [2] was 11.2 µM (active); in experiment [3], 11.2 µM (active); in [4], 10 µM (active); in experiment [5], 7.94 µM (active); in experiment [6] it was 12 µM (active); in [7], 13.5 µM (active). The Potency in experiment [8] is 10 µM (active); in experiment [10], 11.2 µM (active); in experiment [11], 11.2 µM (active); in [12], 6.31 µM (active); in experiment [15] it was 10 µM (active); in [17], 10 µM (active). Moreover, in [20], the Potency is 12.6 µM (active).
